Screens (PubChem)
ClpP mod – qHTS Assay for Activators of ClpP; purified B. subtilis ClpP, FRET peptide cleavage, 20 min; Potency, µM (doses to about 57.5 µM); hit rate 1.9% among 340,000; AID 651965, 2013; active = well fitted falling curve with a large enough effect; inconclusive = small, poorly fitted or top-dose-only effect; inactive = no such curve, though single readings can be large or run the other way; note: the source files actives as falling curves though it sought activators and does not explain the sign; nearly all actives have a fitted effect of over 65% in size
Target sequence (P80244 whole entry, looked up): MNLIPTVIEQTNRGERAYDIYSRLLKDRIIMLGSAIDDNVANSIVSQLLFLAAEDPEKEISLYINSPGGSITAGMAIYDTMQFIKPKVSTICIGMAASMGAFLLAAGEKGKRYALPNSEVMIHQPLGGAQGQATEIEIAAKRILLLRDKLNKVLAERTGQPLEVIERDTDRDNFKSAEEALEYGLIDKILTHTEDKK
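FRET quenching reversal measured ClpP activation: 10 microg/mL B. subtilis ClpP at pH 8 with the FRET-FV decapeptide, read at 430 nm after 320 nm excitation. The 20-min minus 0-min signal was scaled between DMSO/no-enzyme wells and ADEP (5.8 microM final).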
Eya2 inh – Eya2 (human) phosphatase inhibition; Potency, µM (series often up to 76.9 µM), hits mostly inhibitors; recombinant Eya2, OMFP fluorescence dephosphorylation (OMFP is methylfluorescein phosphate); AID 488837; hit rate 0.006% among 330,000
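Eya2 protein (added as 0.2 uM solution) was preincubated with compound for 10 min at ambient temperature in 50 mM HEPES pH 7.5, 50 mM NaCl, 5 uM MgCl2, 0.05% BSA, 1 mM DTT. OMFP (added at 50 uM) then reacted 10 min; fluorescence read at 485/525 nm.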
GALK inh – inhibitors of human galactokinase; P51570; Purified GALK, Kinase-Glo residual ATP luminescence; Potency, µM (highest dose often 57.5 µM), actives largely listed as inhibitors; hit rate 0.007% among 270,000
Target sequence (P51570 whole entry, looked up): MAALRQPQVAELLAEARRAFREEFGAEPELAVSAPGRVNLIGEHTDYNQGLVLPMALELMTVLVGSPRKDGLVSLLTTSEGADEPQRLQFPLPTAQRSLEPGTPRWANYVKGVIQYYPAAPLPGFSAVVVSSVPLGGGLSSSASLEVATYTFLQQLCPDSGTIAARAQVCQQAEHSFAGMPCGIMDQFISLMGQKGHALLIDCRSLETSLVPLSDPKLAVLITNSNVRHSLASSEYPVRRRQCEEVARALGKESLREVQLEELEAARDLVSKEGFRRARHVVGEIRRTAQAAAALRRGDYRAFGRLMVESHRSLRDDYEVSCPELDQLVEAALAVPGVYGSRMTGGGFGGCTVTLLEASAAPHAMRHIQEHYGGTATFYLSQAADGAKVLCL
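5 nM enzyme, 35 uM ATP, 100 uM galactose, 20 mM HEPES pH8.0, 5 mM MgCl2; 1 h RT; residual ATP by Kinase-Glo Plus luminescence, qHTS format.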
USP2a block – blocks human ubiquitin-specific protease USP2a; O75604; USP2 core, Ub-CHOP2 coupled fluorogenic reporter, 485/531; Potency, µM (doses to about 38.3 µM), usual class: inhibitors; hit rate 0.01% among 330,000; AID 463254
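USP2 core (10nM final) preincubated 30min RT with compound in 20mM Tris-HCl pH 8.0, 2mM CaCl2, 2mM beta-mercaptoethanol, 0.05% CHAPS; 25nM Ub-CHOP2 plus 25nM reporter substrate added, fluorescence (Ex485/Em531) read after 60min.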
Each line names hits and unclear results; the compound was inactive in the other large screens; ! = repeats disagree. Shown is part of a subset that was picked to be rich in hits. Unless noted, calls come from the whole dose curve; as a rule, active = well fitted inhibition curve with a large enough effect; inconclusive = small, poorly fitted or top-dose-only effect, or effect the other way; inactive = flat fitted curve, though single readings scatter.

COc1ccccc1NC(=O)Cn1c(=O)n(Cc2ccccc2)c(=O)c2c1c1cc(C)ccc1n2C	none (no result: Eya2 inh, GALK inh, USP2a block)
O=C(Nc1ccc(F)cc1)N(CCCN1CCOCC1)Cc1cc2cc3c(cc2[nH]c1=O)OCCO3	ClpP mod 25µM
CC(C)n1ncc2c(C(=O)NCCc3ccc(F)cc3)cc(C3CC3)nc21	ClpP mod 31.6µM (no result: GALK inh)
NC(=O)c1ccccc1OCCOc1ccc(Br)cc1	none (no result: ClpP mod)
CC1CCN(S(=O)(=O)c2ccc3[nH]cc(C(=O)NCCN4CCOCC4)c(=O)c3c2)CC1	ClpP mod 25µM
COc1ccc(-c2nc(C#N)c(N3CCN(c4cccc(Cl)c4)CC3)o2)cc1OC	ClpP mod 28µM
Cc1ccc(SCC(=O)Nc2ccc(C(=O)Nc3ccc(O)cc3)cc2)cc1	USP2a block 11µM (no result: ClpP mod)
CCCNC(=O)COc1nc2ccccc2nc1N1CCOCC1	none
COc1ccccc1-c1nc(C#N)c(N2CCC(Cc3ccccc3)CC2)o1	none
COc1cc(/C=C/C(=O)NCc2cccnc2)cc(OC)c1OC	ClpP mod 25µM
Nc1c(C(=O)CSc2nnnn2-c2ccc(O)cc2)c(=O)[nH]c(=O)n1C1CC1	none (no result: GALK inh)
N#Cc1nc(-c2ccc(COc3ccccc3)o2)oc1N1CCCCC1	ClpP mod 32µM (no result: Eya2 inh, GALK inh, USP2a block)
COc1ccc(-c2nc(C#N)c(N3CCOCC3)o2)cc1OC	none
CCOC(=O)N1CCN(C(=O)c2cc(-c3ccc(OCC)cc3)nc3ccccc23)CC1	ClpP mod 28µM
O=C1C2C3CCCC3=C3CCCC3C2C(=O)N1c1ccc(Cl)cc1 (stereo not given)	none
COc1ccc(-c2nc(CSCC(=O)N3CCc4ccccc43)c(C)o2)cc1OC	none
C=CCOc1ccc2c(CC)cc(=O)oc2c1C	ClpP mod 25µM
O=C(CNC(=O)c1cc2c(n(-c3ccccc3)c1=O)CCCC2=O)c1ccccc1	ClpP mod 28.2µM
Cc1cc2n(n1)C(c1ccccc1)Nc1ccccc1-2 (stereo not given)	ClpP mod 25.1µM
COC(=O)COc1cc2ccccc2cc1C(=O)Nc1ccccc1	none
COc1ccc(C(=O)N(C)Cc2ccccn2)cc1OC1CCN(C(C)C)CC1	ClpP mod 28µM
COc1ccc(C2C(C#N)=C(SCC(=O)Nc3ccc(C)cc3)NC3=C2C(=O)CC(C)(C)C3)cc1 (stereo not given)	ClpP mod 22.4µM
Nc1nn2cc(-c3ccccc3)nc2c2ccccc12	ClpP mod inconclusive
CCOc1cc(S(=O)(=O)N(Cc2ccccc2)Cc2ccccc2)c(OCC)cc1-n1cnnn1	ClpP mod 28.2µM
S=C1NC[C@H](Cc2cccc3ccccc23)N1CC1CCCCC1	none
CC(=O)OC[C@H]1O[C@@H](Sc2cccc3cccnc23)[C@H](OC(C)=O)[C@@H](OC(C)=O)[C@@H]1OC(C)=O	ClpP mod 14µM
COc1ccc(NC(=O)C[C@H]2C(=O)N(c3ccccc3)C[C@@H]2CSC)cc1	none (no result: Eya2 inh, GALK inh, USP2a block)
O=C(CCC(=O)OCC(=O)c1ccc(Br)cc1)Nc1cccc2cccnc12	none
CCN(CC)S(=O)(=O)c1ccc(C(=O)OCC(=O)N2CCOCC2)cc1	none (no result: ClpP mod)
O=S(=O)(c1ccc2ncccc2c1)N1CCN(c2nc(-c3cccs3)nc3ccccc23)CC1	ClpP mod 32µM (no result: Eya2 inh, GALK inh, USP2a block)
O=C1/C(=C/c2ccco2)CCc2ccccc21	none (no result: GALK inh)
Cc1cc(=O)[nH]c(SCc2nc3ncccn3c2Br)n1	ClpP mod 28µM
O=c1cc[nH]c2c(C(F)(F)F)cccc12	ClpP mod 28µM
COc1ccc(OC)c(/C=N/NC(=O)CNC(=O)c2cccc3ccccc23)c1	ClpP mod 17.8µM
ONC(=Nc1ccc(Cl)cc1)c1ccc(Cl)cc1	none
CC1(C)CC(=O)C2=C(C1)N(CCN1CCOCC1)C1=C(C(=O)CC(C)(C)C1)C2c1cccc(F)c1	ClpP mod 28µM
COc1ccc(C(=O)Nc2ccccc2C(=O)Nc2ccncc2)cc1	none
CN(C)c1oc(-c2ccccc2)nc1C#N	ClpP mod inconclusive
Cc1cccc2cc(CN(Cc3ccccc3)C(=S)NCCCN(C)C)c(=O)[nH]c12	none (no result: ClpP mod)
CCN(C(=O)COC(=O)c1ccc(OCc2c(C)noc2C)cc1)c1ccccc1	ClpP mod 25µM
N/C(=N\OC(=O)c1ccccc1Br)c1ccc([N+](=O)[O-])cc1	none
CNC(=S)N=Nc1c(O)[nH]c2ccccc12	none
Cc1ccc2[nH]c(-c3ccccc3)c(CN3CCN(C)CC3)c(=O)c2c1	none
O=C(NCc1ccco1)c1nn2c(C(F)(F)F)cc(-c3cccs3)nc2c1Cl	none
CCOc1ccc(-c2cc(C(=O)N3CCCC3)c3ccccc3n2)cc1	ClpP mod 14µM
CC(=O)c1ccc(N2CCN(C(=O)c3cc(-c4ccc5c(c4)OCO5)nc4ccccc34)CC2)cc1	ClpP mod 32µM
Cc1cc(Cn2nc(C(=O)NCc3cccs3)cc2-c2ccccc2)on1	none (no result: GALK inh)
CCCn1c(=N)c(C#N)cc2c(=O)n3cccc(C)c3nc21	none (no result: ClpP mod)
CCCCNC(=O)c1cc2c(=O)n3cccc(C)c3nc2n(CCN2CCOCC2)c1=N	ClpP mod 13µM
O=C(COC(=O)c1cc(-c2cccs2)nc2ccccc12)NCc1ccco1	ClpP mod inconclusive
COc1cccc2c1cc1c(=O)n(CC(=O)NC3CCCCC3)nc(C)n12	ClpP mod 31.6µM
CC(=O)Nc1cccc(NC(=O)CSc2nc(=O)n(CCCN3CCOCC3)c3c2CCC3)c1	ClpP mod 28µM (no result: GALK inh)
CCn1cc2c(n1)-c1c(oc(C(=O)Nc3cccc(C(F)(F)F)c3)c1C)CC2	ClpP mod 35.5µM (no result: Eya2 inh, GALK inh, USP2a block)
Cc1cc2n(n1)C(c1sccc1C)Nc1c(C)cccc1-2 (stereo not given)	ClpP mod 28.2µM
COc1ccc(NC(=O)c2oc3c(c2C)-c2nn(Cc4ccccc4Cl)cc2CC3)cc1OC	none (no result: Eya2 inh, GALK inh, USP2a block)
Cc1cc(OCC(=O)NCc2ccncc2)c2c(C)cc(=O)oc2c1	none
Cc1ccc2c(c1)-c1cc(C)nn1C(c1ccc3c(c1)OCO3)N2 (stereo not given)	ClpP mod 12.6µM
Nc1ccc2c(c1)C(=O)C(=O)c1ccccc1-2	GALK inh 6.3µM
Clc1ccc(Oc2ncnc3oc(-c4ccccc4)cc23)cc1	none
Cc1nn(CCc2nn[nH]n2)c2nc(C(F)(F)F)cc(C(F)(F)F)c12	ClpP mod 10µM
COc1ccc(-c2cc(C(=O)N3CCN(c4ccccc4F)CC3)c3ccccc3n2)c(OC)c1	ClpP mod 28µM
CC(=O)N1CCc2cc([N+](=O)[O-])ccc21	none (no result: Eya2 inh, GALK inh, USP2a block)
CC(=O)Nc1nonc1-c1nc2ccccc2n1Cc1ccccc1Br	ClpP mod 25µM (no result: Eya2 inh, GALK inh, USP2a block)
CCOC(=O)C(=O)N=Nc1c(O)[nH]c2ccccc12	ClpP mod 22.4µM
COC(=O)c1ccc2[nH]c(C)c(CN3CCCC3)c(=O)c2c1	ClpP mod 28.2µM
